# Measurements from PubChem BioAssay AID651997 (Sanford-Burnham Center for Chemical Genomics, 2013).
# Screen size: about 2,400 compounds; about 700 (29%) were called active.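 The calls were made as follows: active = inhibition of at least 50%; inactive = the rest.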 These entries were drawn from the full list.
# Target: G-protein coupled receptor 183 (Homo sapiens) (UniProt P32249)
# Test: EBI2 antagonist hit retest, beta-arrestin, confirmation, cell-based, single concentration, luminescence, 7a,25-OHC stimulation (AID 651997)
# Conditions: 7a,25-OHC antagonism, at 5 µM, hits give high values
# G-protein coupled receptor 183 (Homo sapiens), sequence (P32249 whole entry, looked up): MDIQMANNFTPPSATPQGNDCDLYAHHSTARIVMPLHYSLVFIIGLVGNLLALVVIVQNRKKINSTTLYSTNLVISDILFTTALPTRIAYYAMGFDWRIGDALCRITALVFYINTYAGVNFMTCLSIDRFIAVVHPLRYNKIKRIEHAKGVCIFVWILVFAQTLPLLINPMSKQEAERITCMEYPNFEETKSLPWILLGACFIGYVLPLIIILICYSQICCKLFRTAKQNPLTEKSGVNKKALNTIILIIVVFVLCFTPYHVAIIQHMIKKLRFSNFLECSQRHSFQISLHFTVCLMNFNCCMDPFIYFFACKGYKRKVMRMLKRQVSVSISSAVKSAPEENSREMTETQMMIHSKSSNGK
row,SMILES,inhibition
1,O=C(COc1ccc2ccccc2c1)N1CCN(C(=O)c2cccs2)CC1,61% (active)
2,CCCCC(=O)N(C)c1c(CC)nc2c(OCc3ccc(Cl)cc3Cl)cccn12,35.5% (inactive)
3,CN(Cc1ccc(F)cc1)C(=O)COc1ccc2ccccc2c1,84% (active)
4,Cc1cc(OCC(=O)N2CCN(c3ncccn3)CC2)ccc1Cl,50.9% (active)
5,Cc1cc(C)cc(Oc2nc3c(C)cccn3c(=O)c2/C=C(\C#N)C(=O)NC2CCS(=O)(=O)C2)c1 (centres undefined),44.9% (inactive)
6,Cc1cccc(NC(=O)CN2CCN(C(=O)C3CCN(C(=O)/C=C/c4ccccc4)CC3)CC2)c1C,45% (inactive)
7,CCOC(=O)N1CCN(C(=O)CSc2ccc(Cl)cc2)CC1,80.2% (active)
8,COc1ccc(Nc2cc(Sc3ccc(OC)cc3)ncn2)cc1,25.1% (inactive)
9,Fc1ccc(N2CCN(Cc3cnc(Oc4ccc(Br)cc4)s3)CC2)cc1,40.8% (inactive)
10,Cc1ccc(-n2ncc3c(=O)n(-c4ccc(C)c(C)c4)c(-c4ccco4)nc32)cc1,16.7% (inactive)
11,CCC1Nc2ncnc(N3CCN(c4ccccc4)CC3)c2N(Cc2ccc(Cl)cc2)C1=O (centres undefined),86.9% (active)
12,CCOC(=O)C1CCN(C(=O)COc2cc(C)c(Br)c(C)c2)CC1,59% (active)
13,Cc1ccc(OCC(=O)N2CCN(S(=O)(=O)c3ccc(Cl)s3)CC2)cc1C,79% (active)
14,O=C(NCCNc1ccc([N+](=O)[O-])cc1)c1cccc2c(Br)cccc12,38% (inactive)
15,CCCCN=C1C([N+](=O)[O-])=CC=C2C1=NC1(CCCCC1)N2O,38.6% (inactive)
16,O=C(COc1ccc2c(c1)CCC2)N1CCN(c2ccc(F)cc2)CC1,25% (inactive)
17,COc1ccc(N(CC(=O)Nc2cc(OC)ccc2OC)S(=O)(=O)c2c(C)noc2C)cc1,21.2% (inactive)
18,CC(C)N(Cc1ccccc1)C(=S)Nc1ccc(OC(F)F)cc1,24.2% (inactive)
19,Cc1cccc(OCC(O)CN2CCN(S(=O)(=O)c3ccc(C)cc3C)CC2)c1 (centres undefined),35.6% (inactive)
20,O=C(c1cc(=O)c2ccccc2o1)N1CCN(c2ccccc2)CC1,20.1% (inactive)
21,O=C(Nc1ccc(S(=O)(=O)N2CCCCC2)cc1)C1CC(=O)N(c2ccc(F)cc2)C1 (centres undefined),17.5% (inactive)
22,CC(C)Cn1c(N2CCN(C(=O)/C=C/c3ccccc3)CC2)nc2ccccc21,41.6% (inactive)
23,Cc1ccc(SCC(=O)N2CCN(c3ccc(F)cc3)CC2)cc1,33.8% (inactive)
24,COc1ccc(/C=N/N=C/c2c[nH]c(=O)c(C#N)c2Nc2ccccc2)cc1,79.2% (active)
